# In the library only some 8.8% were active in any assay of this set; here they are far more common.
# KB-V1 MDR tox: qHTS assay for MDR1-selective chemotherapeutics: Primary screen using the drug-selected MDR subline cells KB-V1; KB-V1 MDR cells viability, CellTiter-Glo, 72 h; Potency, µM (titrated, usually from 46.1 µM), most hits filed as cytotoxic; 3.4% of 400,000 active; AID 1347076, 2019; note: nearly all actives have a fitted effect of over 60% in size
#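 KB-V1, DMEM (no phenol red) + 10% FBS; cpd pin-transferred, titration series; 72 h, 37 degrees C; CellTiter-Glo, luminescence. Data normalized, curve-fit.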
# KB-3-1 cytotox: qHTS assay for MDR1-selective chemotherapeutics: Primary screen using the parental adenocarcinoma cell KB-3-1 | KB-3-1 viability, CellTiter-Glo ATP luminescence, 72 h | Potency, µM (series often up to 46.1 µM), hits mostly cytotoxic | 1.4% of 400,000 active; note: nearly all actives have a fitted effect of over 60% in size
#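 Luminescent ATP read-out (CellTiter-Glo) measures survival of drug-naive KB-3-1 cells after 72 h compound exposure at 37 °C. Titration series was screened from lowest to highest concentration, with DMSO vehicle plates as background controls.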
# IL-1B inflam inh: qHTS for Inhibitors of Inflammasome Signaling: IL-1-beta AlphaLISA Primary Screen; 4.7% of 360,000 active; AID 743279, 2014; THP-1 LPS/ATP IL-1B secretion, AlphaLISA, 16 h; hits give low values; activity change, % at 57.5 µM; in the data active = activity change below about -50%; inconclusive = mostly about -30% to -49%
#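 Secreted IL-1B measured by AlphaLISA bead assay after 16 h compound exposure of THP-1 cells; compounds (final up to 57.5 uM) added 1 h before LPS (250 ng/mL) and ATP (1.25 mM) stimulation; lower signal means less secretion.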
# HT1080 IDH1KD tx: qHTS for induction of synthetic lethality in tumor cells producing 2HG: qHTS for the HT-1080-IDH1KD cell line. Potency, µM (series often up to 46.1 µM), most hits filed as cytotoxic. AID 686971, 2013. 2% of 360,000 active. HT-1080 IDH1 knockdown viability, ATP luminescence, 48 h
#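 Luminescent ATP read-out (CellTiter-Glo, 10 min at room temperature) after 48 h compound exposure at 37 °C gave viability of IDH1-knockdown HT-1080 cells. Activity was normalised to DMSO and cell-free wells, then fitted as concentration-response curves.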
# HT1080-NT tox: qHTS for induction of synthetic lethality in tumor cells producing 2HG: qHTS for the HT-1080-NT fibrosarcoma cell line. HT-1080-NT fibrosarcoma viability, CellTiter-Glo ATP luminescence, 48 h. Potency, µM (series often up to 46.1 µM), hits mostly cytotoxic. 1.6% of 360,000 active;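 note: NT is the 2HG producing partner of a matched IDH1 knockdown line; nearly all actives have a fitted effect of over 55% in size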
#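 Toxicity toward the 2HG-producing NT line was scored as %Activity, normalised to DMSO and no-cell wells, from CellTiter-Glo luminescence after 48 hours' treatment.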
# Numbers stand for hits; i = inactive; ? = inconclusive; nt = no result given; ! = not confirmed by another sample; [ ] = dose if it differs, or a comment. Unless noted, calls come from the whole dose curve; as a rule, active = well fitted curve in the direction sought with a large enough effect; inconclusive = small, poorly fitted or top-dose-only effect, or another doubt; inactive = no such curve, though single readings can be large; an effect the other way counts as inactive or inconclusive.
SMILES,KB-V1 MDR tox,KB-3-1 cytotox,IL-1B inflam inh,HT1080 IDH1KD tx,HT1080-NT tox
Cn1ccnc1C(O)c1cc(C(C)(C)C)c(O)c(C(C)(C)C)c1 (configuration not stated),i,i,-93,i[9.24 µM],16µM
O=C(COc1ccccc1C(=O)Nc1ccccc1)Nc1ccc2ccccc2c1,nt,nt,nt,i,i
Cc1ccccc1-c1nnn(CC(=O)NC(=O)NC2CCCC2)n1,nt,nt,-54,i,i
COc1cc(C(=O)NNC(=S)NC(=O)c2ccc3c(c2)OCO3)cc(OC)c1OC,i,?,i,?,?
C=CCn1c(COc2ccc3c(c2)CCCC3)nnc1SCC(=O)Nc1cccc(SC)c1,14.6µM,?,i,?,?
COc1ccc(-n2c3c(cc(-c4nc(-c5ccc(Cl)cc5)cs4)c2=O)C(=O)CC(C)(C)C3)cc1,i,i,nt,nt,nt
CCOC(=O)C1=C(CN2CCCCC2)NC(=O)NC1c1cc(C)ccc1C (configuration not stated),10µM!,i,i,i,i
CC(C)(C)NC(=O)CN(C(=O)CS(=O)CC(=O)Nc1ccc(F)cc1)c1cccc(F)c1 (configuration not stated),i,i,i,i,i
CCOC(=O)c1[nH]c(C)c(C(=O)NCc2cccc(OC)c2)c1C,i,i,nt,nt,nt
NC(=O)c1ccc(NC(=O)CCc2nc3ccccc3s2)cc1,?,i,i,i,i
CCN(CCCN(C)C)c1ccc(/C=C/c2ccnc3ccccc23)cc1,?,i,nt,nt,nt
N#Cc1ccc(NC2c3ccccc3CC2O)cc1 (configuration not stated),18.4µM,?,i,i,i
Cc1ccc(OCCn2c(=S)[nH]c3ccccc32)c(C(C)C)c1,i,15µM,i,?,i
CSc1ccc(/C=C/C(=O)Nc2ccccc2)cc1,i,i,i,?,?
CN(C)CCNc1nccc(N2CCN(C)CC2)n1,i,?,nt,nt,nt
CCC1CCCCN1C(=O)c1cc(COc2ccc(-n3cncn3)cc2)on1 (configuration not stated),13µM,18µM,i,i,?
O=C1NC(c2cccc3ccccc23)Nc2ccc(Cl)cc21 (configuration not stated),0.23µM,0.18µM,i,0.52µM,0.58µM
COC(=O)c1ccc(N)cc1O,i,i,i,i,i
COc1ccc(CN2CCN(C(=O)c3cccc4ccccc34)CC2)cc1Br,i,i,-65,?,?
COc1ccc(NC(=O)/C(Cl)=C(/Cl)S(=O)Cc2ccccc2Cl)cn1 (configuration not stated),?,18.4µM,-106.8,16.4µM,1.3µM
Cc1cccc(C)c1-c1ccc(CN2C(CC(C)C)C(=O)N(Cc3cn(CCO)nn3)CCS2(=O)=O)cc1 (configuration not stated),i,i,-57,i,i
COc1ccc(C(=O)NCC(=O)N2CCN(c3ccccc3)CC2)cc1,?,i,i,i,i
COc1ccc(N2CC(C(=O)Nc3ccccc3N3CCCC3)CC2=O)c(OC)c1 (configuration not stated),?,7.31µM,i,23.1µM,?
COC(=O)[C@@]12C[C@@H](CC(=O)NCc3cccc(C(F)(F)F)c3)C(=O)N(CCc3ccc(OC)c(OC)c3)C1=CCC(C)(C)C2,16µM,?,?,?,?
CCc1nnc(NC(=O)/C=C/c2cccs2)s1,i,i,i,i,?
SMILES,KB-V1 MDR tox,KB-3-1 cytotox,IL-1B inflam inh,HT1080 IDH1KD tx,HT1080-NT tox
COc1ccccc1C1(O)CCN(CC(=O)Nc2nc(-c3ccccc3)cs2)CC1,?,i,-62.2,?,i
Cc1nc2ccc3nc(NC(=O)c4ccc5c(c4)OCCO5)sc3c2s1,i,i,i,i,i
CCCCC[C@@H](C)N1C[C@@H](COCc2ccccc2)Oc2cc(N3CC[C@@H](N(C)C)C3)ccc2S1(=O)=O,21µM,?,-89,18µM,21µM
COc1ccc2c(c1)c1c(c(=O)n(-c3ccccc3)c(=O)n1CC(=O)NCCC1=CCCCC1)n2C,i,i,nt,nt,nt
COC(=O)c1ccccc1NC(=O)CSc1nc(-c2ccccc2)cc(C(F)(F)F)n1,i,i,nt,nt,nt
Cn1c(SCC(=O)N2CCN(c3cccc(Cl)c3)CC2)nnc1-c1ccncc1,16µM,13µM,i,i,i
Clc1ccc2ncc(-c3nnnn3-c3ccccc3)c(-c3ccccc3)c2c1,i,?,i,?,21µM
NC(=S)N=Nc1c(O)n(Cc2ccc(Br)cc2)c2ccccc12,4.6µM,3.3µM,i,3.7µM,?

# Bioassay records as filed in PubChem.
